The full ranking holds about 25,000 sequences; the median of “ln(normalized median fluorescence intensity)” is about 9.3, and the highest 2% start at about 10. The sample holds the highest values, similar sequences and a random draw of the others, so the mix is not that of the screen.

The experiment relates to PF3D7_0420300 AP2 domain 1 (GST-tagged). Briefly: gcPBM binding intensity (ln(normalized median fluorescence intensity)); higher = stronger DNA binding. In a few lines: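 DNA-binding domains from P. falciparum, fused to GST and produced in E. coli, were put on an Agilent 4 × 180k double-stranded probe array for 1 h in 1× PBS holding 1% milk, 0.2 mg/ml BSA, 0.5% salmon testes DNA and 0.03% Triton X-100. Probes were primer-extended, 36 bp long and drawn from intergenic genomic regions, with negative controls included. After Alexa488 anti-GST antibody detection and a 488 nm scan, binding intensity was set as the highest Masliner-normalised natural-log median intensity across replicate spots of either probe orientation.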
Turning to “AACATTTTTAAATATATAAAAATATATATATATATA [XGTACX_negctrl_site551]”, the “gcPBM binding intensity (ln)” value turned out to be 8.97.
The figure for “CTCAATATTATTACTACACACAAATTAAAATTTTCC [CACACA_site4203]” is 9.45; for “TTTAATTTTTATATAACACACATATTGTAATTATGT [CACACA_site4566]” it is 9.38.
On to “CAATCATTTTATTGTTGTACAGTAATTATGAATTCA [XGTACX_site7508]”, for which the “gcPBM binding intensity (ln)” value came out at 9.03.
The figure for “TATTTTAATCGTAAGTGTACTCTTTTAAGTATATGT [XGTACX_site8591]” is 9.2.
The figure for TATTTATTTTTTTTTGTGCACTTAATATAATCTTAC is 9.24; for “TAACACATAAATAAATATATACATATATATAAAATA [CACACA_negctrl_site375]” it is 9.36.
Take “AAAAAAAGTTATATTACACACTTTATTCGTTAACTT [CACACA_site3013]”: the “gcPBM binding intensity (ln)” value was found to be 9.47.
The same measure for “AATAAATAAATATATACACACATATATATATAATAT [CACACA_site921]”: 9.6; for “TACAAAAAAAATGTATTTAGGACATATATATGTTTA [XGTACX_negctrl_site455]”: 9.02.
The same measure for “TTCCCATGTAATATTAAACACACACCCATATAACAC [CACACA_site7905]”: 9.76; for “CCATAAAAAGGATACACACACACACGCACATATATA [CACACA_site6550]”: 10.2; for “AAAACACCCAAACACACACACACATATATATATATA [CACACA_site9119]”: 10.1.
For the sequence “TAATAATAGAGACACACACACATAGACATATAAATA [CACACA_site6729]”, the “gcPBM binding intensity (ln)” value came out at 10.2.
The figure for “TTTCTAATTTATATCACACACATATTTATATAGTAA [CACACA_site6813]” is 9.41.
With “CACACGCACGGACACACACACATATAAAATCTATAT [CACACA_site6428]”, the “gcPBM binding intensity (ln)” value is 9.91.
In the case of “TGTATCCATATTTGTTCACACACACCCATATTTATA [CACACA_site9190]”, the “gcPBM binding intensity (ln)” value stood at 10.
The figure for “ATTACATACACGCGCACACACAAAAAAAAAAAAAAA [CACACA_site1334]” is 9.57; for “TTCTTAAATGTAAATGTATATGTATTAAAAAGAGAA [TGCATGCA_negctrl_site597]” it is 9.1; for “TACACATACAGACATACACACATACACATATACACA [CACACA_site6918]” it is 9.88.
The same measure for “ATCAAGCACGGACACACACACACACCCAGACCCCCA [CACACA_site4360]”: 10.1; for “TTTTATGAAAAGTATTGTACGTATAATTTATATGTA [XGTACX_site1639]”: 9.04.
As for “GATATGAATATAGGTTGTACTATATATAAAGTATGT [XGTACX_site1877]”, the “gcPBM binding intensity (ln)” value is 9.35.
The figure for “TTATTAATTATATATAGTACACATTTCACAGATGGG [XGTACX_site2349]” is 9.2; for “AAACAAATAGACACTTGTACGTAAGTAAATAATTAA [XGTACX_site6157]” it is 9.43.
The same measure for “TAATATTATTATTTTACACACTTTTTTCCTTTTATC [CACACA_site2457]”: 9.45.
The figure for “TATATTTATTATAACACACACATATAAATATTATAG [CACACA_site6726]” is 9.67.
Turning to “TATAAAAAATATAATTGTACATAAAGGTTAAAATGT [XGTACX_site6138]”, the “gcPBM binding intensity (ln)” value was determined as 9.47.
The figure for “AAAGTTTTAAGAAAATGTACATAAGTATACATATAT [XGTACX_site1293]” is 9.18; for “AAGTACATACATAAAACACACACATATATATATATA [CACACA_site8541]” it is 9.59.
The figure for “AAGAATATTTTTTTCTGTACATATAATTTATATACG [XGTACX_site5801]” is 9.13.
Take “CATATATATATATATACACACATATATATTTTCTTT [CACACA_site1457]”: the “gcPBM binding intensity (ln)” value stood at 9.46.
Turning to “GTAATATCAATATAAAGTACACACTATAGTATGTAT [XGTACX_site4714]”, the “gcPBM binding intensity (ln)” value stood at 9.52.
“TTTATCCTTCTTTTGAGTACTCAAAGAGACCTATAA [XGTACX_site8050]”: the “gcPBM binding intensity (ln)” value came out at 8.83.
The figure for “CCCACTAAAAAACACACACACACACCCATATATATA [CACACA_site6140]” is 10.2.
With “TTTACTTTCCCAAGTTGTACTGCTTCTAAGCTTTTT [XGTACX_site2708]”, the “gcPBM binding intensity (ln)” value was 9.21.
The figure for “TACATATACAGACACACACACACACCCCCACAAAAA [CACACA_site495]” is 10.3.
The figure for “AAAAAGGATAAACACACACACACACCGATATATATA [CACACA_site8206]” is 10.2; for “TGTATAATAAGGAAGAGTACAAGTAAATACACACAT [XGTACX_site2084]” it is 9.87; for “TTAAAATATACATAAACACACACAAAACGTTTAAGA [CACACA_site8267]” it is 9.9.
Turning to “TATTTTAATGAAGCATTTAAGGGAAAAAAAAAAAAA [TGCATGCA_negctrl_site606]”, the “gcPBM binding intensity (ln)” value was 8.85.
The figure for “GGCATGACTATCTGCACACATAAAAATAAGAAATAC [CACACA_site841]” is 9.56; for “GATAAAATAAAAGTGGGTACTTAAATATATATATAA [XGTACX_site8457]” it is 9.28; for “ATACAACAGATATATACACACATATAACAATAATAA [CACACA_site7560]” it is 9.93.
The same measure for “TTTATTTTATCATTTGCACACGCACCCAGACATAAA [CACACA_site4347]”: 9.39.
Turning to “TATATATAGAAACACACACACATATATATATATATA [CACACA_site773]”, the “gcPBM binding intensity (ln)” value turned out to be 9.74.
The figure for “ATATTTTATATGTTCACACATACATAAACATATTTT [CACACA_site4948]” is 9.34; for “TATCATTTCATATCAAGTACAAACATTTTACATATA [XGTACX_site5307]” it is 9.12; for “AAGAAAATATAAAATGCACACTATAAATTGTATATA [CACACA_site7928]” it is 9.51.
The figure for “TATATATATTTATACACACACATATATTTATATATT [CACACA_site484]” is 9.7.
The figure for “AAAAAAAAAAAAGAAACACACATATATATATATATA [CACACA_site140]” is 9.23; for “ATAATCCACAAGCACACACACACACCCATATATATA [CACACA_site1268]” it is 10.2; for “AAGTAAAAAAATAGCACACACACAAAAACACAGACA [CACACA_site4839]” it is 10.2.
Regarding “TGAGAGTTCTCATATGCACACAAAAAACTTTCATTT [CACACA_site7898]”, the “gcPBM binding intensity (ln)” value turned out to be 9.28.
The figure for “TAGAAGCATGGACACACACACATACATACCCATACA [CACACA_site4916]” is 10.
Regarding “AAAAAAAAAAAACATACACACAAATATATACATACA [CACACA_site4011]”, the “gcPBM binding intensity (ln)” value was determined as 9.89.
The same measure for “TATAATCCATAAGAAGCACACACATATATATATATT [CACACA_site8394]”: 9.76; for “ATTATTACACAACGTTGTACATTTCAATATTTTTAT [XGTACX_site5096]”: 9.52; for “TTTCGATTAAAAATTGTACAATATAAGGAGCACACA [GTGCAC_negctrl_site476]”: 9.31.
Turning to “AAAAAAAAAAAAAAAACACACACATACACCCAAAAA [CACACA_site7910]”, the “gcPBM binding intensity (ln)” value came to 9.69.
The figure for “TTTCTTTTTTTTTTTATTTACCTGAATTATGTATTA [TGCATGCA_negctrl_site345]” is 9.24; for “TATAATATATATGTAACACACAAAAGTTATATACTT [CACACA_site2868]” it is 9.37.
Turning to “AAAAAATTAAAAATCACACATAAATATATATAAAAA [CACACA_site4192]”, the “gcPBM binding intensity (ln)” value was 9.48.
As for “AAGATAATTACGCACACACACACACGCCCACAACTA [CACACA_site7255]”, the “gcPBM binding intensity (ln)” value was found to be 10.2.
The figure for “TATTTATGTATATGCTGTACGCATTTGTGAAACATA [XGTACX_site4688]” is 9.06; for “ACATCAAGAATTATTAAGAATACGGATAGATAAAAT [GTGCAC_negctrl_site261]” it is 9.4.
The figure for “ACAAATAAATAAAAAACACACACAAATAAATAAATA [CACACA_site8708]” is 10.1.
As for “CACACGCACAGACACACACACACATATAAATATGTA [CACACA_site6300]”, the “gcPBM binding intensity (ln)” value turned out to be 10.1.
Regarding “TCATAGTATAGACACACACACACACGCATATAAATA [CACACA_site6915]”, the “gcPBM binding intensity (ln)” value was 10.2.
Take “TTACATTATATACATACACACCCACCCACAAAAAAA [CACACA_site8187]”: the “gcPBM binding intensity (ln)” value worked out at 10.1.
With “TTGCTTATTAAATGGGGTACATTATATATATATATA [XGTACX_site2515]”, the “gcPBM binding intensity (ln)” value came to 9.49.
As to “AAAATACATAAACACACACACACACCGATATATATA [CACACA_site9186]”, the “gcPBM binding intensity (ln)” value amounted to 10.3.
The same measure for “AAAAAAAAAAAAAACACACACACAAAATAAACAAAC [CACACA_site2720]”: 10.3; for “AAAAAAAATACATACACACACACACGCACATATATA [CACACA_site7645]”: 10.4; for “ACATCAAGCAGACACACACACACACCCACCCACCCA [CACACA_site8012]”: 10.4.
Regarding “TAATTTTTAATTGTAGCATGCAGTATTTTTAAATAT [TGCATGCA_site140]”, the “gcPBM binding intensity (ln)” value amounted to 8.97.
For the sequence “CACCCATAAATATACACACGCACAACACAAAATAAA [CACACA_site2903]”, the “gcPBM binding intensity (ln)” value worked out at 9.73.
With “TATATATATTTATGCACACAAAATATATTATATAAT [CACACA_site5955]”, the “gcPBM binding intensity (ln)” value was 9.27.
The same measure for “ATTTATGAAAAATGTACACACATCAAATGCTTATAT [CACACA_site4068]”: 9.42; for “GTACACATATATATATATATATATATATATATATAT [CACACA_negctrl_site800]”: 9.25; for “TTATTACGAACTCTGCAACATATATAAATAAATAAA [CACACA_negctrl_site44]”: 8.86.
The same measure for “AACAAATACGAACACACACACACACTAAAAAAAAAA [CACACA_site6386]”: 10.2.
For the sequence “AAAAACAACACAGATAAATTAACACACACACACATA [XGTACX_negctrl_site588]”, the “gcPBM binding intensity (ln)” value is 10.2.
For “TAAAAAAGTTATATTACACACTTTATTGGTTAACTT [CACACA_site653]”, the “gcPBM binding intensity (ln)” value is 9.35.
As to “CATACACCCGGACACACACACACACCCATATATAAT [CACACA_site4494]”, the “gcPBM binding intensity (ln)” value turned out to be 10.3.
Regarding “GGTGTATGTTAAAGGAGTACATATATATATATATAT [XGTACX_site7727]”, the “gcPBM binding intensity (ln)” value came out at 9.3.
On to “GTTTGGTGGTGTTTTGGTACGTACGGGGGTGTATGT [XGTACX_site1211]”, for which the “gcPBM binding intensity (ln)” value amounted to 10.1.
In the case of “TGTATTAATAAAAATACACACATCATATTATAGAAA [CACACA_site7629]”, the “gcPBM binding intensity (ln)” value was found to be 9.49.

(Values after the supplement of paper PMC11417369.)
